Screens (PubChem BioAssay)
Rows were chosen to be rich in hits. Some 3.6% of all compounds tested hit in one or more screens of this group.
mHTT-CaM PPI inh = mutant huntingtin-calmodulin interaction inhibitors – biochemical, AlphaScreen, primary screen; P42858; inhibition, % at 15 µM; 190,000 tested, 3.6% active; AID 1671202, 2021; AlphaScreen His-mHTT/GST-CaM binding, luminescence
Pf apPOL inh = Pf-apPOL inhibitors, biochemical, fluorescence. inhibition, % at 10 µM. Recombinant Pf-apPOL, molecular beacon fluorescence, 1.5 h. Plasmodium falciparum apicoplast DNA polymerase (apPOL). AID 1794808, 2022. 210,000 tested, 0.25% active
Of the large screens only hits and unclear results are named; the others gave an inactive call. Cut-off read from the data, not from the text of the source: active = inhibition above about 50%; inactive = the rest.

COc1ccc(S(=O)(=O)N2CCc3nc(NC(=O)c4ccccc4F)sc3C2)cc1	none
Cn1ncc(N2CCCC(C(=O)NCc3cccs3)C2)cc1=O (centres undefined)	none
O=C(c1ccc(N2CCCC2)nn1)N1CCN(c2ncccn2)CC1	none
CC(C)c1ccc(/C=C2\C(=O)Nc3ccc(F)cc32)cc1	mHTT-CaM PPI inh 100
CCOc1ccc(S(=O)(=O)Nc2ccc(I)cc2)cc1	none
CCOc1ccc(NC=C2C(=O)OC(C)(C)OC2=O)cc1	none
O=C(CCCN1C(=O)c2cccnc2C1=O)NC(c1ccccc1)c1ccccc1	none
CSCCC(C(O)=C(C#N)c1nc2ccccc2[nH]1)N1C(=O)c2ccccc2C1=O (centres undefined)	mHTT-CaM PPI inh 67.1
OC(COCC1CC=CCC1)CN1CCCCC1 (centres undefined)	none
Cc1sc2ccn(Cc3ccc(F)cc3)c(=O)c2c1C(=O)N1CCOCC1	none
COc1ccc(CC(=O)N2CCN(c3cccc(Cl)c3)CC2)cc1	none
CC(C)N(Cc1ccccc1)C(=O)C1C2CC3OC(=O)C1C3C2 (centres undefined)	none
C=C1CCN([C@@H](CC(C)C)C(=O)NCc2ccc(OC)cc2)S(=O)(=O)c2ccccc21	none
Cc1[nH]c2ccccc2c1C(=O)CN1CCCCC1	none
Cc1cc(C2C(C#N)=C(N)N(c3ccc(F)cc3)C3=C2C(=O)CCC3)c(C)s1 (centres undefined)	none
CCOC(=O)Cc1ccc(NC(=O)N2CCCC2c2cc(C)on2)cc1 (centres undefined)	none
Oc1cccc(CNc2ccc(F)c(Cl)c2)c1	none
Cn1cccc1/C=C1\CCC/C(=C\c2cccn2C)C1=O	mHTT-CaM PPI inh 79
O=C1NC(c2ccccc2[N+](=O)[O-])Nc2sc3c(c21)CCCC3 (centres undefined)	mHTT-CaM PPI inh 58.0
O=C(Nc1cccc(Cl)c1)N1CCn2cccc2C1Cc1ccccc1 (centres undefined)	mHTT-CaM PPI inh 92
Cc1cccc(-n2nc3c(c2NC(=O)/C=C/c2ccccc2)CSC3)c1C	mHTT-CaM PPI inh 94
Cc1ccccc1-n1nc2c(c1NC(=O)C13CC4CC(CC(C4)C1)C3)CS(=O)(=O)C2	Pf apPOL inh 77.5
O=C1c2ccc(Oc3ccc(Br)cc3)cc2C(=O)N1CC1CCCO1 (centres undefined)	none
COC(=O)c1ccc(Oc2c(C)oc3c4c(ccc3c2=O)OCN(Cc2cccnc2)C4)cc1	none
O=C(c1cc(-c2ccco2)[nH]n1)N1CCC(COCc2ccccc2)CC1	mHTT-CaM PPI inh 59.4
CCCn1cc(S(=O)(=O)Nc2cccc(C)c2)c2cccnc21	none
CCN1C(=O)Cc2ccccc2C1C(=O)N1CCN(c2cccc(Cl)c2)CC1 (centres undefined)	none
COc1ccc(N=Cc2cc3c(cc2O)OC(N)=C(C#N)C3c2cccc(F)c2)cc1 (centres undefined)	mHTT-CaM PPI inh 81
O=C(COc1ccc2c(c1)C(=O)CC2)Nc1nc2ccc(Cl)cc2s1	none
Cc1cc(=O)[nH]c(SCC(=O)Nc2cc(C(F)(F)F)ccc2Cl)n1	none
Cc1cccc(C(=O)N2CCc3c(c(C(=O)NCc4ccccc4)nn3C)C2)c1	mHTT-CaM PPI inh 88
Cc1nnc(Sc2nc(Sc3nnc(C)s3)nc(N3CCCCC3)n2)s1	none
CCc1cc2c(=O)c(-c3ccc4c(c3)OCCO4)coc2cc1OC	none
Cc1cc(C)c(S(=O)(=O)N=C2C=CC(=O)c3ccccc32)c(C)c1	mHTT-CaM PPI inh 66.0
COc1ccc(OC)c(-c2cc(C(=O)NCC#CCN3CCc4ccccc4C3)[nH]n2)c1	mHTT-CaM PPI inh 53
O=C(NC1C2CC3CC(C2)CC1C3)C(Cl)Cl (centres undefined)	none
O=C(NCc1ccccn1)C1=C2CCCN2c2ccc(F)cc2S1(=O)=O	none
O=C(NCc1cccc(F)c1)C1CCN(c2nn3c(=O)c4c(nc3s2)CCCC4)CC1	none
Cn1ccc2c(N3CCCCCC3)cc3c(c21)C1CCC3C1 (centres undefined)	mHTT-CaM PPI inh 63
Cc1ccc(NC(=O)/C(=C\c2ccc3c(c2)OCO3)NC(=O)c2ccc(C)c(C)c2)cc1	none
O=C(NCc1ccc2c(c1)OCO2)C1CN(c2nc3c(F)cccc3s2)C1	none
O=C(CN1CCc2ccccc2C1C(=O)N1CCCCC1)NCc1ccc(F)cc1Cl (centres undefined)	none
COc1ccccc1NC(=O)N1CCc2cn(C)c3cccc(c23)C1	mHTT-CaM PPI inh 51
COc1ccc(C(CCN2CCOCC2)c2c(O)cc(OC)cc2OC)cc1 (centres undefined)	none
CCCn1c(N2CCCC(C(=O)NC3CC3)C2)nc2ccccc21 (centres undefined)	none
CCCc1cc(C2CCCN2C(=O)Cc2cccc(Cl)c2)no1 (centres undefined)	none
CCCCNC(=O)c1c(Cl)nc(Cl)c(Cl)c1C	none
COc1ccccc1C1SCCN1C(=O)Nc1ccc(Cl)c(Cl)c1 (centres undefined)	mHTT-CaM PPI inh 97
O=C(NCc1ccc(F)cc1)N1CCC(c2cnn(-c3ccccc3)c2)CC1	none
O=C(CN1C(=O)/C(=C/c2cccc(Cl)c2)Sc2ccccc21)NC1CCCCC1	none
Nc1ccc(O)c(-c2nc3ccccc3s2)c1	none
O[C@H]1C[C@H](c2ccccc2)N(CC2CCCCC2)C[C@@H]1n1cc(-c2ccc(F)cc2)nn1	mHTT-CaM PPI inh 55
COC(=O)COc1ccc2c(c1)OC(=Cc1ccccc1OC)C2=O	none
O=C(C1c2ccccc2CCN1C(=O)C1CC1)N1CCN(c2ccc(F)cc2)CC1 (centres undefined)	mHTT-CaM PPI inh 55.5
CCC(=O)N1CCN(c2nc3c(s2)CC(C(=O)NCc2ccccc2F)CC3)CC1 (centres undefined)	none
CN(C)c1cccc(C(=O)N2CCC(n3cnc4ccc(F)cc43)CC2)c1	mHTT-CaM PPI inh 51
CCc1ccc(OCC(=O)Nc2nnc(C3CC(=O)N(c4ccc(OC)cc4)C3)o2)cc1 (centres undefined)	none
O=C(Nc1nnc(C2CC(=O)N(c3ccc(F)cc3)C2)o1)c1cccc(Cl)c1 (centres undefined)	none
COc1ccc(Cl)cc1NC(=O)CN1C(=O)CC(C)Sc2ccccc21 (centres undefined)	none
CC(=O)c1cc2c(cc1NC(=NS(=O)(=O)c1ccccc1)c1ccc(Cl)cc1)OCO2	none
O=C(NCCc1ccsc1)C1(c2ccc(F)cc2)CC1	none
Cc1cccc(CS(=O)(=O)N2CC(c3nc(Cc4ccccc4)no3)C2)c1	none
O=C(Nc1cccc(C(F)(F)F)c1)N1CC2CCCN2c2ccccc21 (centres undefined)	mHTT-CaM PPI inh 81
Clc1ccc(N2Cc3ccccc3C2)cc1Cl	mHTT-CaM PPI inh 87
COc1ccc(CNc2ccc(C)c(C)c2)cc1Br	mHTT-CaM PPI inh 81
CN(C)N1C(=O)c2ccccc2C1=O	none
Cc1ccc(F)cc1NC(=O)CSc1cccc2cccnc12	none
COc1ccc(C)cc1N(CC(=O)Nc1cccc(Br)c1)S(C)(=O)=O	none
CC(C)C(=O)N(C)CC(=O)N1N=C(c2cccn2C)CC1c1ccc(Cl)cc1 (centres undefined)	mHTT-CaM PPI inh 78.3
